# DAX1 inh-1: inhibitors of DAX1 repression of SF-1 activated StAR promoter; HEK293T StAR-luciferase reporter, SF-1/DAX-1 repression relief; inhibition, % at 6.8 µM; actives 1.1% (n = 370,000); AID 652010;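 active = inhibition above the mean over all tested compounds plus 3 SD, cut at about 3.6% in these data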;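 also: 0% = DAX-1 cells with DMSO and 100% = cells lacking DAX-1 with DMSO; higher inhibition means more luminescence from relief of DAX-1 repression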
# hgDAF-12 ag: agonists of H. glycines DAF-12 nuclear receptor; HEK293 GAL4-hgDAF12 UAS-luciferase reporter, agonist luminescence; normalized to butyrate control; activation, % at 6.8 µM; actives 1.8% (n = 370,000);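 active = activation above a cutoff set at the mean of all screened compounds plus 3 SD, cut at about 10% in these data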;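 also: 0% = DMSO wells and 100% = sodium butyrate wells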
# DAX1 inh-2: inhibits human nuclear receptor DAX1; P51843; HEK293 Gal4-DAX1 luciferase reporter, luminescence; inhibition, % at 6.75 µM; actives 0.99% (n = 340,000);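 active = inhibition above the mean over all tested compounds plus 3 SD, cut at about 4.2% in these data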;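 also: 0% = DAX1-transfected cells with DMSO and 100% = empty-vector control cells with DMSO; inhibition shows as a rise in luminescence from relieved DAX1 repression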
# Target sequence (P51843 207-470 limits assumed): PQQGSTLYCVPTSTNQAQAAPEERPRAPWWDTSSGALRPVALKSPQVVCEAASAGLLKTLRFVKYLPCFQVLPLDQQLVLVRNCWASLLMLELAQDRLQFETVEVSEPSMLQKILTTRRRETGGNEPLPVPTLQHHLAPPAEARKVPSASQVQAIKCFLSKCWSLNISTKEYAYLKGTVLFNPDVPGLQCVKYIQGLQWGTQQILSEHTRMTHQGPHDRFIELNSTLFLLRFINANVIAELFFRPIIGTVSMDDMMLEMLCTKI
# ssDAF12 agonist: activators of S. stercoralis DAF-12 nuclear receptor; HEK293 ssDAF-12/GRIP1 lit1-tk-luc reporter, luminescence; % of 3 µM dafachronic acid response; actives 1% (n = 370,000); activation, % at 6.8 µM;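 active = activation above the mean over all tested compounds plus 3 SD, cut at about 0.9% in these data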;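 also: 0% = DMSO-only wells and 100% = 3 µM delta7-dafachronic acid wells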
# hcDAF12 agonist: activates DAF-12 receptor from parasite H. contortus. HEK293 hcDAF-12 lit1-tk-luc reporter, luminescence; 0% DMSO, 100% Δ7-dafachronic acid. activation, % at 6.8 µM. actives 1.4% (n = 370,000). AID 652067;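 active = activation above the mean of all tested compounds plus 3 SD, cut at about 5.5% in these data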;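 also: 100% = response to 3 µM Δ7-dafachronic acid high control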
# SMARCA2 activ: activators of SMARCA2 function; MG213 cells, MMTV-luciferase reporter, dexamethasone, overnight; activation, % at 9.1 µM; actives 1% (n = 370,000); AID 652017; in the data active = activation above about 7.8%;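 also: 0% = vehicle wells and 100% = reference activator wells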
# * = called active by the depositor; nt = not tested or not shown. This is a sample that favours compounds with a hit; in the whole collection about 4.8% have one here.
SMILES,DAX1 inh-1,hgDAF-12 ag,DAX1 inh-2,ssDAF12 agonist,hcDAF12 agonist,SMARCA2 activ
COC(=O)/C=C/c1sc2nc(C)cc(C)c2c1N=CN(C)C,-1,7,nt,0,5.6*,4
N/C(=N\NC(=O)Nc1ccc(Cl)cc1)c1ccccn1,1,5,2,0,5.6*,5
Cc1ccc(C(=O)Cn2nnc3ccccc32)cc1[N+](=O)[O-],1,0,6.0*,0,1,-1
O=C1OCC(CO)(CO)N=C1NNc1ccccc1[N+](=O)[O-],0,3,5.2*,-1,3,3
COc1ccc(CNC(=O)C2CC(c3ccccc3[N+](=O)[O-])=NO2)cc1 (stereo not given),0,2,2,-1,1,2
CCN(C[C@H]1[C@@H](c2ccc(C3=CCCC3)cc2)[C@H](CO)N1Cc1ccccn1)S(=O)(=O)c1ccccc1[N+](=O)[O-],-2,-2,nt,-1,0,-3
COc1ccc2nc3sc(C(=O)NCCN4CCc5ccccc5C4)cc3cc2c1,1,12*,-1,0,5,6
COc1ccc(CN2C[C@]3(C=C(C)Cn4c(=O)n(-c5ccccc5)c(=O)n43)N=C2NC(=O)c2ccccc2)c(OC)c1,-1,2,nt,-2,-2,-4
C[C@H]1[C@@H](NC(=O)C#Cc2ccccc2)CC[C@@]23CCCN2C(=O)CCC[C@@H]13,nt,-3,nt,-2,-1,nt
Cc1cccc(C)c1-n1nnnc1C1c2ccccc2OCC(=O)N1Cc1ccc(F)cc1 (stereo not given),0,-1,nt,0,2,0
CCOC(=O)Cc1c(-c2cccc(Br)c2)nc2c3ccccc3ccn12,-2,4,nt,1.4*,6.1*,1
CCOC(=O)[C@@]12CCCC=C1N(CCc1ccc(Cl)cc1)C(=O)[C@H]2CC(=O)NCc1cccc2ccccc12,0,-2,nt,-1,-1,-2
CC(=O)Nc1ccc(NC(=S)Nc2ccc(Br)cc2)cc1,0,0,1,-1,-2,1
COc1ccc(Cl)cc1Nc1cc(C)nc2nc(C)nn12,0,-2,1,-1,-2,-1
CCN1CCN(c2ccc(S(=O)(=O)N3CCOCC3)cc2NC(=O)c2cc(F)c(F)c(F)c2F)CC1,0,-1,-1,-1,-1,0
COc1ccccc1NC(=O)N1CCCC(C(=O)Nc2cccc(C)c2C)C1 (stereo not given),0,0,7.5*,-1,0,-2
C[C@@H](/C=C/C(=O)OC(C)(C)C)Sc1ccc(C(C)(C)C)cc1,0,0,nt,-2,-2,-1
O=C(O)CCC(=O)NNc1ncnc2ccccc12,-1,-5,3,-1,0,-2
O=C(Cc1cccs1)N1CCN(S(=O)(=O)c2ccccc2)CC1,0,-1,0,-1,-1,0
CC(=O)N1c2ccccc2N=C(c2ccc(C(F)(F)F)cc2)C1C(=O)NC(C)C (stereo not given),1,1,nt,0,2,-6
O=C(O)c1ccccc1Cc1ccc2c(c1)CCCC2,-1,4,-1,-1,0,-2
COC(=O)[C@]12C[C@H](CC(=O)NCC3CCCCC3)C(=O)N(Cc3ccc4c(c3)OCO4)C1=C[C@H](C(C)C)O[C@@H]2C1CC1,1,2,nt,-1,-1,-2
COCCNc1nc2c(-c3cccc(C(F)(F)F)c3)nnn2c2ccccc12,0,3,2,1.3*,6.5*,0
CCSc1nnc(NC(=O)c2ccc3nc[nH]c3c2)s1,1,13*,2,-1,2,6
Cc1ccn2cc(-c3cccc(NC(=O)CCC(=O)O)c3)nc2c1,1,7,-1,-1,2,1
CC(C)c1ccc(NC(=O)N2CCc3ccccc3C2)cc1,2,8,-1,-1,5.8*,4
CN(C)S(=O)(=O)N1CCc2ccccc2C1,-1,3,4.3*,0,-1,-5
C#CCNC(=O)C[C@H]1C[C@@]2(C(=O)OC)C(=C[C@H](C(C)C)O[C@@H]2C2CC2)N(CCC2=CCCCC2)C1=O,-1,-4,nt,-1,-1,-3

# Screening data: PubChem, The Scripps Research Institute Molecular Screening Center
